According to PubChem BioAssay (NCATS):
Inconclusive results are not listed. Entries that show only a call come without a potency. Active and inactive are the calls of the source. The call rests on the fitted dose curve; in most records, active means well fitted curve in the direction sought with a large enough effect; inconclusive means small, poorly fitted or top-dose-only effect, or another doubt; inactive means no such curve, though single readings can be large; an effect the other way counts as inactive or inconclusive. Residues, ends and D or L forms follow the SMILES beside them. *: point of attachment. Cbz = O=C(OCc1ccccc1)*

Molecular target: Arylsulfatase A (Homo sapiens) (UniProt P15289)
Assay: qHTS screen for enhancers of Arylsulfatase A (ASA1): LOPAC Validation Assay (AID 720538); further: potency means the concentration at half of the fitted maximal effect
Settings: ASA enzyme activity, LOPAC qHTS enhancer assay; series mostly up to 57.5 µM
Outline: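 SV40-transformed skin fibroblasts from an MLD patient (ASA-I179S) were treated with compounds for 48h at 37 degree C, then lysed with 0.5mM pNCS final substrate for 14h at room temperature; NaOH stop, fluorescence read (Ex=525 nm; Em=598 nm).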

Sequence of Arylsulfatase A (Homo sapiens) (P15289 whole entry, looked up): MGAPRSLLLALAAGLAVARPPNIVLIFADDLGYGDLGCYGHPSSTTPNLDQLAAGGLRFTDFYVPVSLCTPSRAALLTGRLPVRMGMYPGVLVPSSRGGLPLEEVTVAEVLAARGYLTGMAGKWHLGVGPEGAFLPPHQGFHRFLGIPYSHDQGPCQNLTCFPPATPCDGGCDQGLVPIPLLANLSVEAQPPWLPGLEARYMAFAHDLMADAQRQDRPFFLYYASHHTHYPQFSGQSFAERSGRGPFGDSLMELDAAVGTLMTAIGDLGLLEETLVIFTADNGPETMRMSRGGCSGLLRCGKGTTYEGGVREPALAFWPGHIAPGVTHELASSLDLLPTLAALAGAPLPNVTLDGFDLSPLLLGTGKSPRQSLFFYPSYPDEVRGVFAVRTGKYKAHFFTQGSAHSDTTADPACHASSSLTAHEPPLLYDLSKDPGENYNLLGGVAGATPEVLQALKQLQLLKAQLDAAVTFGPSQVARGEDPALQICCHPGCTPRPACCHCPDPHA

For CCc1ccc2c(-c3cccc(Cl)c3)nc(=O)n(CC)c2n1, which Potency is on record?
Its Potency is “inactive”.

With CNc1cc(NS(=O)(=O)c2ccc(N)cc2)nc(NC)n1 as the compound, how does the Potency read?
Its Potency is “inactive”.

With COCc1nc2c([nH]1)c(=O)n(C)c(=O)n2CC(C)C as the compound, how does the Potency read?
Its Potency is “inactive”.

Which Potency does the source give for CNc1ncnc2c1ncn2[C@H]1C[C@H](OP(=O)(O)O)[C@@H](COP(=O)(O)O)O1 here?
Its Potency is “inactive”.

With NC(N)=N[C@@H](CCC(=O)O)C(=O)O as the compound, how does the Potency read?
The Potency was “inactive”.

With CCSC(=N)N as the compound, how does the Potency read?
Its Potency is “inactive”.

Which Potency does the source give for CCCCCCCCCC(=O)NC(CN1CCOCC1)[C@H](O)c1ccccc1 (stereo partly specified) here?
The Potency was “inactive”.

With COc1cc2c(CCNC(C)=O)c[nH]c2cc1O as the compound, how does the Potency read?
The Potency was 37.9 µM (active).

For CCC(=O)N1CCN(C(=O)c2ccccc2)CC1, which Potency is on record?
Its Potency is “inactive”.

Which Potency does the source give for NC/C=C\C(=O)O here?
The Potency was “inactive”.

With Nc1ncnc2c1nc(Br)n2C1OC2COP(=O)(O)O[C@@H]2C1O (stereo partly specified) as the compound, how does the Potency read?
Its Potency is “inactive”.

With CCCn1c(=O)c2c(ncn2C)n(CCC)c1=O as the compound, how does the Potency read?
The Potency was “inactive”.

With O=C(O)Cc1ccc(O)c(O)c1 as the compound, how does the Potency read?
Its Potency is “inactive”.

For CN(C)C(=O)/N=N/C(=O)N(C)C, which Potency is on record?
The Potency was “inactive”.

For Nc1nc2c(nc(Br)n2C2OC3COP(=O)(O)O[C@@H]3C2O)c(=O)[nH]1 (stereo partly specified), which Potency is on record?
The Potency was “inactive”.

For OC[C@H]1O[C@@H](n2cnc3cncnc32)[C@H](O)[C@@H]1O, which Potency is on record?
Its Potency is “inactive”.

For N=C(N)SCCc1cnc[nH]1, which Potency is on record?
The Potency was “inactive”.

For CC(C)[C@H](NC(=O)OCc1ccccc1)C(=O)N[C@H](C=O)Cc1ccccc1 (Cbz-Val-Phe-aldehyde), which Potency is on record?
The Potency was “inactive”.

For NCCCCN, which Potency is on record?
Its Potency is “inactive”.

With CCCCCCN(CCCCCC)C(=O)Cc1c(-c2ccc(F)cc2)[nH]c2ccccc12 as the compound, how does the Potency read?
The Potency was “inactive”.

Which Potency does the source give for Cn1c(=O)c2[nH]c(-c3ccc(S(=O)(=O)O)cc3)nc2n(C)c1=O here?
Its Potency is “inactive”.

Which Potency does the source give for CN1Cc2sccc2C(c2ccc(O)c(O)c2)C1 (stereo unspecified) here?
The Potency was “inactive”.

With NCCC1CCCC(CCN)N1 (stereo unspecified) as the compound, how does the Potency read?
Its Potency is “inactive”.

Which Potency does the source give for NCCCNCCCCNCCCN here?
Its Potency is “inactive”.

Which Potency does the source give for O=C1C2C=CC=CC2=NC(=S)N1CCN1CCC(=C(c2ccc(F)cc2)c2ccc(F)cc2)CC1 (stereo unspecified) here?
The Potency was “inactive”.

Which Potency does the source give for CC(C)(C)c1cc(/C=C(\C#N)C(N)=S)cc(C(C)(C)C)c1O here?
Its Potency is “inactive”.

With CCCCCCCCCCC(C)(C)C(=O)Nc1c(OC)cc(OC)cc1OC as the compound, how does the Potency read?
The Potency was “inactive”.

For CN[C@H](CC(=O)O)C(=O)O, which Potency is on record?
The Potency was “inactive”.

For COc1cc(CNC(=O)CCCCCCC(C)C)ccc1O, which Potency is on record?
The Potency was “inactive”.

With Cc1ccc([N+](=O)[O-])cc1S(=O)(=O)N(C)C as the compound, how does the Potency read?
The Potency was “inactive”.

For COc1ccc(CCn2nnnc2C2(c3ccc(C)cc3)CC2)cc1, which Potency is on record?
Its Potency is “inactive”.

With N=C(N)c1ccc(OCCCCCOc2ccc(C(=N)N)cc2)cc1 (tested in a mixture with another compound) as the compound, how does the Potency read?
Its Potency is “inactive”.

Which Potency does the source give for N[C@@H](CCC(=O)N[C@H](CSN=O)C(=O)NCC(=O)O)C(=O)O here?
Its Potency is “inactive”.

Which Potency does the source give for c1ccc(C(NCCNC(c2ccccc2)c2ccccc2)c2ccccc2)cc1 here?
The Potency was “inactive”.

With COC(=O)C(N)Cc1ccc(Cl)cc1 (stereo unspecified) as the compound, how does the Potency read?
Its Potency is “inactive”.

For NCCNS(=O)(=O)c1cccc2c(Cl)cccc12, which Potency is on record?
The Potency was “inactive”.

With O=C(O)c1cc2cc(F)ccc2[nH]1 as the compound, how does the Potency read?
Its Potency is “inactive”.

Which Potency does the source give for Nc1ccc(N2C(=O)c3ccccc3C2=O)c(Cl)c1 here?
Its Potency is “inactive”.

System: not listed separately
Assay: qHTS for compounds that reverse cellular toxicity of Amyloid beta (A-beta) peptide in yeast: LOPAC Validation Assay (AID 720559)
Settings: yeast expressing A-beta; series mostly up to 46.1 µM
Outline: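 Yeast cells expressing toxic A-beta were combined with pinned compounds in growth medium and incubated 48 hr at 30 C. Growth was read as absorbance at 600 nm and normalized to DMSO and to an equimolar FeCl3/clioquinol positive control.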

For CCc1ccc2c(-c3cccc(Cl)c3)nc(=O)n(CC)c2n1, which outcome is on record?
The outcome was “inactive”.

For CNc1cc(NS(=O)(=O)c2ccc(N)cc2)nc(NC)n1, which outcome is on record?
The outcome was “inactive”.

For COCc1nc2c([nH]1)c(=O)n(C)c(=O)n2CC(C)C, which outcome is on record?
Its outcome is “inactive”.

With CNc1ncnc2c1ncn2[C@H]1C[C@H](OP(=O)(O)O)[C@@H](COP(=O)(O)O)O1 as the compound, how does the outcome read?
Its outcome is “inactive”.

Which outcome does the source give for NC(N)=N[C@@H](CCC(=O)O)C(=O)O here?
Its outcome is “inactive”.

With CCSC(=N)N as the compound, how does the outcome read?
The outcome was “inactive”.

With CCCCCCCCCC(=O)NC(CN1CCOCC1)[C@H](O)c1ccccc1 (stereo partly specified) as the compound, how does the outcome read?
Its outcome is “inactive”.

For COc1cc2c(CCNC(C)=O)c[nH]c2cc1O, which outcome is on record?
Its outcome is “inactive”.

For CCC(=O)N1CCN(C(=O)c2ccccc2)CC1, which outcome is on record?
Its outcome is “inactive”.

For NC/C=C\C(=O)O, which outcome is on record?
The outcome was “inactive”.

With Nc1ncnc2c1nc(Br)n2C1OC2COP(=O)(O)O[C@@H]2C1O (stereo partly specified) as the compound, how does the outcome read?
The outcome was “inactive”.

For CCCn1c(=O)c2c(ncn2C)n(CCC)c1=O, which outcome is on record?
The outcome was “inactive”.

With O=C(O)Cc1ccc(O)c(O)c1 as the compound, how does the outcome read?
The outcome was “inactive”.

For CN(C)C(=O)/N=N/C(=O)N(C)C, which outcome is on record?
Its outcome is “inactive”.

For Nc1nc2c(nc(Br)n2C2OC3COP(=O)(O)O[C@@H]3C2O)c(=O)[nH]1 (stereo partly specified), which outcome is on record?
The outcome was “inactive”.

Which outcome does the source give for OC[C@H]1O[C@@H](n2cnc3cncnc32)[C@H](O)[C@@H]1O here?
Its outcome is “inactive”.

Which outcome does the source give for N=C(N)SCCc1cnc[nH]1 here?
The outcome was “inactive”.

With CC(C)[C@H](NC(=O)OCc1ccccc1)C(=O)N[C@H](C=O)Cc1ccccc1 (Cbz-Val-Phe-aldehyde) as the compound, how does the outcome read?
Its outcome is “inactive”.

With NCCCCN as the compound, how does the outcome read?
Its outcome is “inactive”.

Which outcome does the source give for CCCCCCN(CCCCCC)C(=O)Cc1c(-c2ccc(F)cc2)[nH]c2ccccc12 here?
The outcome was “inactive”.

Which outcome does the source give for Cn1c(=O)c2[nH]c(-c3ccc(S(=O)(=O)O)cc3)nc2n(C)c1=O here?
The outcome was “inactive”.

With CN1Cc2sccc2C(c2ccc(O)c(O)c2)C1 (stereo unspecified) as the compound, how does the outcome read?
The outcome was “inactive”.

With NCCC1CCCC(CCN)N1 (stereo unspecified) as the compound, how does the outcome read?
The outcome was “inactive”.

Which outcome does the source give for NCCCNCCCCNCCCN here?
The outcome was “inactive”.

For O=C1C2C=CC=CC2=NC(=S)N1CCN1CCC(=C(c2ccc(F)cc2)c2ccc(F)cc2)CC1 (stereo unspecified), which outcome is on record?
Its outcome is “inactive”.

For CC(C)(C)c1cc(/C=C(\C#N)C(N)=S)cc(C(C)(C)C)c1O, which outcome is on record?
Its outcome is “inactive”.

For CCCCCCCCCCC(C)(C)C(=O)Nc1c(OC)cc(OC)cc1OC, which outcome is on record?
Its outcome is “inactive”.

For CN[C@H](CC(=O)O)C(=O)O, which outcome is on record?
The outcome was “inactive”.

Which outcome does the source give for COc1cc(CNC(=O)CCCCCCC(C)C)ccc1O here?
The outcome was “inactive”.

Which outcome does the source give for Cc1ccc([N+](=O)[O-])cc1S(=O)(=O)N(C)C here?
Its outcome is “inactive”.

For COc1ccc(CCn2nnnc2C2(c3ccc(C)cc3)CC2)cc1, which outcome is on record?
Its outcome is “inactive”.

With N=C(N)c1ccc(OCCCCCOc2ccc(C(=N)N)cc2)cc1 (tested in a mixture with another compound) as the compound, how does the outcome read?
The outcome was “inactive”.

For N[C@@H](CCC(=O)N[C@H](CSN=O)C(=O)NCC(=O)O)C(=O)O, which outcome is on record?
Its outcome is “inactive”.

Which outcome does the source give for c1ccc(C(NCCNC(c2ccccc2)c2ccccc2)c2ccccc2)cc1 here?
The outcome was “inactive”.

With COC(=O)C(N)Cc1ccc(Cl)cc1 (stereo unspecified) as the compound, how does the outcome read?
Its outcome is “inactive”.

With NCCNS(=O)(=O)c1cccc2c(Cl)cccc12 as the compound, how does the outcome read?
The outcome was “inactive”.

With O=C(O)c1cc2cc(F)ccc2[nH]1 as the compound, how does the outcome read?
The outcome was “inactive”.

Which outcome does the source give for Nc1ccc(N2C(=O)c3ccccc3C2=O)c(Cl)c1 here?
Its outcome is “inactive”.
